Compounds without any hit were thinned out: in the full panel of roughly 83,000, 20% have a hit.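 Cell lines were cultured in 96-well plates, exposed to a single compound concentration, and assessed for percent growth 48 hours later.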 Values without a mark were called inactive. Activity calls are given as the source filed them. How the source made its calls: active means growth percent below 10; inactive means the rest.
Tests used:
Assay in all cases: NCI-60 one-dose screen, 48 h (100 = growth as untreated, 0 = no growth, -100 = all killed)
[1] = test system: DU-145 prostate; settings: 10 µM unless noted
[2] = test system: K-562 leukemia; settings: 10 µM unless noted
[3] = test system: MALME-3M melanoma; settings: 10 µM unless noted
[4] = test system: MDA-MB-231 breast; settings: 10 µM unless noted
[5] = test system: RXF 393 renal; settings: 10 µM unless noted
[6] = test system: SF-268 CNS; settings: 10 µM unless noted
[7] = test system: SF-295 CNS; settings: 10 µM unless noted
[8] = test system: SF-539 CNS; settings: 10 µM unless noted
[9] = test system: UACC-257 melanoma; settings: 10 µM unless noted
[10] = test system: M14 melanoma; settings: 10 µM unless noted
[11] = test system: HCT-15 colon; settings: 10 µM unless noted
[12] = test system: HT29 colon; settings: 10 µM unless noted
[13] = test system: SNB-75 CNS; settings: 10 µM unless noted
[14] = test system: SNB-19 CNS; settings: 10 µM unless noted
[15] = test system: U251 CNS; settings: 10 µM unless noted
[16] = test system: PC-3 prostate; settings: 10 µM unless noted
[17] = test system: SK-MEL-5 melanoma; settings: 10 µM unless noted
[18] = test system: UACC-62 melanoma; settings: 10 µM unless noted
[19] = test system: LOX IMVI melanoma; settings: 10 µM
[20] = test system: SK-MEL-28 melanoma; settings: 10 µM unless noted

Row | Structure (SMILES) | growth [1] | growth [2] | growth [3] | growth [4] | growth [5] | growth [6] | growth [7] | growth [8] | growth [9] | growth [10] | growth [11] | growth [12] | growth [13] | growth [14] | growth [15] | growth [16] | growth [17] | growth [18] | growth [19] | growth [20]
1 | Oc1cc2ccccc2c(-c2c(O)c(O)cc3ccccc23)c1O | 47.3% | 43.8% | 75.4% | 75.1% | 72.7% | 37.9% | -48% (active) | 21.4% | 56.1% | 25% | 28.2% | 45.3% | 41.5% | 41.5% | 33.9% | 14.7% | 33.4% | 27.9% | 14.5% | 53.2%
2 | O=[N+]([O-])c1ccc(-c2nc(N(CCO)CCO)c3ccccc3n2)o1 | -22.8% (active) | 4.2% (active) | -74.5% (active) | -6.61% (active) | -87.1% (active) | -16.2% (active) | -32.1% (active) | -48.9% (active) | -36.3% (active) | -90% (active) | -3.11% (active) | -27.7% (active) | -91.7% (active) | -0.996% (active) | 7.6% (active) | -0.975% (active) | -99% (active) | -71.6% (active) | -65.6% (active) | -64.8% (active)
3 | NC(=S)c1c(N)n(C2OC(CO)C(O)C2O)c2ncnc(N)c12 (stereo not given) | 4.75% (active) | -17.2% (active) | -53.4% (active) | 29.7% | -69.3% (active) | -3.78% (active) | -0.294% (active) | -51.2% (active) | -10.2% (active) | -24.5% (active) | 3.4% (active) | 5.09% (active) | -8.18% (active) | 14.9% | 17.3% | -10.1% (active) | -77.5% (active) | -73.7% (active) | -3.22% (active) | -46.8% (active)
4 | CCCCCCCCCCCCCCCCCCSC(=N)N | 59.2% | 40.4% | 82.8% | 29.5% | 71.5% | 60.8% | 80.9% | 86.6% | 80.5% | 60% | 66.6% | 28.4% | 88.6% | 89.2% | 72.3% | 65% | 98.3% | 77.6% | 52.7% | 93.5%
5 | Cc1ccc(C)c(CCO)c1 | 93% | 116% | 106% | 92.6% | 103% | 96.1% | 102% | 97.2% | 94.8% | 108% | 112% | 109% | 95.7% | 101% | 90.6% | 95.5% | 90.7% | 103% | 100% | 105%
6 | CCOC(=O)CNC(=O)Sc1ccc(C(C)(C)C)cc1 | 114% | 71.9% | 90.7% | 105% | 118% | 107% | 102% | 94% | 111% | 102% | 94.3% | 114% | 75.7% | 103% | 83.5% | 106% | 107% | 91% | 83.9% | 113%
7 | CC(=O)Nc1ccc(O)c(C)c1 | 109% | 98.6% | 98.8% | 96.9% | 116% | 100% | 105% | 100% | 87.8% | 100% | 118% | 98.4% | 95.4% | 104% | 92.5% | 87% | 100% | 104% | 95.4% | 103%
8 | CC(=O)N=c1ccc2nc3c(cc(N)c4ccccc43)oc-2c1 | -96% (active) | -55.7% (active) | -67.3% (active) | -9.2% (active) | 14% | -11.1% (active) | -65.7% (active) | -71.2% (active) | -81.5% (active) | -68.8% (active) | -75.5% (active) | 1.15% (active) | 34% | -11.1% (active) | -73.7% (active) | 2.46% (active) | -100% (active) | -61.2% (active) | -74.3% (active) | -2.3% (active)

From PubChem BioAssay (NCI)
